# Results from PubChem BioAssay AID1159580 (chemical genetic matrix, 2015).
# The whole screen tested about 5,500 compounds, of which about 2,000 (36%) were called active. Inconclusive results (about 18%) are left out. The list shows a part of the results. A number with no mark means an inactive call. Rule as the data show it: active = normalized growth mostly below about 0.91 (no sharp cut-off); inconclusive = no clear call, values can overlap the other calls; inactive = mostly above about 0.92.
# Experiment: chemical genetic growth profiling, strain panel (AID 1159580);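 also: tested at 20 µM; growth read once vehicle control cultures reached saturation at 30 °C; 1 = growth at the plate median or of vehicle wells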
# Conditions: S. cerevisiae deletion strains, growth OD
structure (smiles),measurement,setting,value
CC[C@H](C)C(=O)O[C@H]1CCC=C2C=C[C@H](C)C(CCC3C[C@@H](O)CC(=O)O3)[C@H]21 (some centres undefined),normalized growth,"locus YAL021C, strain ccr4, stronger effect = lower value",0.894 (active)
same,normalized growth,"locus YAL026C, strain drs2, stronger effect = lower value",1.02
same,normalized growth,"locus YAL030W, strain snc1, stronger effect = lower value",0.997
same,normalized growth,"locus YBL061C, strain skt5, stronger effect = lower value",1.01
same,normalized growth,"locus YBR009C, strain hhf1, stronger effect = lower value",1
same,normalized growth,"locus YBR021W, strain FUR4, stronger effect = lower value",0.958
same,normalized growth,"locus YBR023C, strain chs3, stronger effect = lower value",1.01
same,normalized growth,"locus YBR171W, strain sec66, stronger effect = lower value",1.02
same,normalized growth,"locus YBR229C, strain ROT2, stronger effect = lower value",0.983
same,normalized growth,"locus YBR231C, strain swc5, stronger effect = lower value",0.95
same,normalized growth,"locus YBR279W, strain paf1, stronger effect = lower value",1
same,normalized growth,"locus YCL011C, strain gbp2, stronger effect = lower value",1.01
same,normalized growth,"locus YCL016C, strain dcc1, stronger effect = lower value",0.997
same,normalized growth,"locus YCL029C, strain bik1, stronger effect = lower value",0.969
same,normalized growth,"locus YCL061C, strain MRC1, stronger effect = lower value",1
same,normalized growth,"locus YCL069W, strain vba3, stronger effect = lower value",1
same,normalized growth,"locus YCR088W, strain abp1, stronger effect = lower value",1.01
same,normalized growth,"locus YDL005C, strain med2, stronger effect = lower value",0.988
same,normalized growth,"locus YDL035C, strain GPR1, stronger effect = lower value",0.981
same,normalized growth,"locus YDL040C, strain nat1, stronger effect = lower value",1
same,normalized growth,"locus YDL074C, strain BRE1, stronger effect = lower value",0.957
same,normalized growth,"locus YDL101C, strain DUN1, stronger effect = lower value",0.989
same,normalized growth,"locus YDL134C, strain PPH21, stronger effect = lower value",1.01
same,normalized growth,"locus YDL185W, strain tfp1, stronger effect = lower value",0.978
same,normalized growth,"locus YDL192W, strain arf1, stronger effect = lower value",0.972
same,normalized growth,"locus YDR001C, strain nth1, stronger effect = lower value",1
same,normalized growth,"locus YDR069C, strain doa4, stronger effect = lower value",1.01
same,normalized growth,"locus YDR101C, strain arx1, stronger effect = lower value",0.974
same,normalized growth,"locus YDR137W, strain rgp1, stronger effect = lower value",1.39 [resistant] (active)
same,normalized growth,"locus YDR150W, strain NUM1, stronger effect = lower value",0.997
same,normalized growth,"locus YDR159W, strain sac3, stronger effect = lower value",1.04
same,normalized growth,"locus YDR162C, strain NBP2, stronger effect = lower value",0.987
same,normalized growth,"locus YDR195W, strain ref2",1
same,normalized growth,"locus YDR297W, strain sur2, stronger effect = lower value",1
same,normalized growth,"locus YDR318W, strain mcm21, stronger effect = lower value",0.992
same,normalized growth,"locus YDR334W, strain swr1, stronger effect = lower value",0.997
same,normalized growth,"locus YDR335W, strain msn5, stronger effect = lower value",0.999
same,normalized growth,"locus YDR388W, stronger effect = lower value",0.981
same,normalized growth,"locus YDR392W, strain spt3, stronger effect = lower value",0.989
same,normalized growth,"locus YDR502C, strain sam2, stronger effect = lower value",1.02
same,normalized growth,"locus YEL003W, strain gim4, stronger effect = lower value",1.02
same,normalized growth,"locus YEL037C, strain rad23, stronger effect = lower value",1
same,normalized growth,"locus YEL061C, strain CIN8 (second series), stronger effect = lower value",0.999
same,normalized growth,"locus YEL061C, strain CIN8, stronger effect = lower value",0.99
same,normalized growth,"locus YER015W, strain faa2, stronger effect = lower value",1.01
same,normalized growth,"locus YER016W, strain bim1, stronger effect = lower value",0.999
same,normalized growth,"locus YER110C, stronger effect = lower value",0.968
same,normalized growth,"locus YER111C, strain swi4, stronger effect = lower value",0.995
same,normalized growth,"locus YER155C, strain BEM2 (second series), stronger effect = lower value",1.02
same,normalized growth,"locus YER155C, strain BEM2, stronger effect = lower value",0.967
same,normalized growth,"locus YER167W, strain BCK2, stronger effect = lower value",0.99
same,normalized growth,"locus YFR010W, strain ubp6, stronger effect = lower value",1.03
same,normalized growth,"locus YGL078C, strain dbp3, stronger effect = lower value",0.971
same,normalized growth,"locus YGL086W, strain mad1, stronger effect = lower value",0.956
same,normalized growth,"locus YGL167C, strain pmr1, stronger effect = lower value",0.996
same,normalized growth,"locus YGL173C, strain kem1, stronger effect = lower value",1.01
same,normalized growth,"locus YGL227W, strain vid30, stronger effect = lower value",1
same,normalized growth,"locus YGL240W, strain doc1, stronger effect = lower value",1.02
same,normalized growth,"locus YGL248W, strain PDE1, stronger effect = lower value",0.998
same,normalized growth,"locus YGL253W, strain hxk2, stronger effect = lower value",1.01
same,normalized growth,"locus YGR135W, strain pre9, stronger effect = lower value",1
same,normalized growth,"locus YGR252W, strain gcn5, stronger effect = lower value",1.03
same,normalized growth,"locus YHR013C, strain ard1, stronger effect = lower value",0.947
same,normalized growth,"locus YHR027C, strain rpn1, stronger effect = lower value",1.02
same,normalized growth,"locus YHR030C, strain SLT2, stronger effect = lower value",0.982
same,normalized growth,"locus YHR079C, strain IRE1 (second series), stronger effect = lower value",0.98
same,normalized growth,"locus YHR094C, strain hxt1, stronger effect = lower value",0.981
same,normalized growth,"locus YHR129C, strain ARP1, stronger effect = lower value",0.987
same,normalized growth,"locus YHR142W, strain chs7, stronger effect = lower value",1.01
same,normalized growth,"locus YHR200W, strain rpn10, stronger effect = lower value",0.978
same,normalized growth,"locus YIL066C, strain RNR3, stronger effect = lower value",0.989
same,normalized growth,"locus YIL073C, strain SPO22, stronger effect = lower value",0.975
same,normalized growth,"locus YIL125W, strain kgd1, stronger effect = lower value",0.99
same,normalized growth,"locus YIR030C, strain dcg1, stronger effect = lower value",0.981
same,normalized growth,"locus YJL092W, strain hpr5, stronger effect = lower value",1.01
same,normalized growth,"locus YJL095W, strain BCK1 (second series), stronger effect = lower value",1.01
same,normalized growth,"locus YJL095W, strain BCK1, stronger effect = lower value",1.03
same,normalized growth,"locus YJL115W, strain asf1, stronger effect = lower value",1
same,normalized growth,"locus YJL129C, strain trk1, stronger effect = lower value",1.04
same,normalized growth,"locus YJL134W, strain LCB3, stronger effect = lower value",0.977
same,normalized growth,"locus YJL154C, strain vps35, stronger effect = lower value",1
same,normalized growth,"locus YJL164C, strain tpk1, stronger effect = lower value",1.01
same,normalized growth,"locus YJL166W, strain qcr8, stronger effect = lower value",1.02
same,normalized growth,"locus YJL168C, strain set2, stronger effect = lower value",0.975
